# Laboratory results as given in PubChem BioAssay (NCATS).
# Records with an inconclusive call do not appear. A call without a number means that no potency is given here. Calls of active or inactive are those of the source. Unless noted, calls come from the whole dose curve; as a rule, active = well fitted curve in the direction sought with a large enough effect; inconclusive = small, poorly fitted or top-dose-only effect, or another doubt; inactive = no such curve, though single readings can be large; an effect the other way counts as inactive or inconclusive.
# Experiments:
# [1] = target: Estrogen receptor (Homo sapiens) (UniProt P03372); assay: qHTS assay for small molecule antagonists of estrogen receptor alpha signaling (AID 588513; active = well fitted curve in the direction sought with a large enough effect in the signal ratio, with a control signal flat, not every such curve was filed as active; the % refers to the signal ratio; note: potency is the fitted concentration of half-maximal effect)
# Summary of the method: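 Cells were plated at 5000/well and incubated 4 h at 37 C. Compounds were added as 1:2 dilution series, duplicates. 17-beta-estradiol (0.5nM final) was added for 18 h before CCF4 detection.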
# [2] = target: Estrogen receptor (Homo sapiens) (UniProt P03372); assay: qHTS assay for small molecule agonists of estrogen receptor alpha signaling (AID 588514; calls by dose curve; note: nearly all actives have a fitted effect of over 70% in size)
# Summary of the method: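 ER-alpha-UAS-bla GripTite HEK293 cells, 5000/well in 2% charcoal/dextran-stripped FBS medium, treated with compound titrations 18 h at 37 C. CCF4 beta-lactamase read by fluorescence after 2 h RT; normalised to 20 nM 17-beta-estradiol (100%) and DMSO (0%), Hill fit for EC50 and efficacy.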
# [3] = target: Androgen receptor (Homo sapiens) (UniProt P10275); assay: qHTS assay for small molecule agonists of androgen receptor signaling (AID 588515; active = well fitted curve in the direction sought with a large enough effect in the signal ratio, with a control signal flat; the % refers to the signal ratio); details: AR-UAS-bla HEK293, beta-lactamase ratio, agonist 16 h; stronger effect = higher value
# Summary of the method: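 EC50 and efficacy came from Hill fits of titrations (up to 92 uM) normalized to 30 nM R1881 as 100% and DMSO as 0%. Compound exposure was 16 h at 37 C on AR-UAS-bla HEK293 cells, with a 405/460/530 nm CCF4 fluorescence read.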
# [4] = target: Glucocorticoid receptor (Homo sapiens) (UniProt P04150); assay: qHTS assay for small molecule agonists of glucocorticoid receptor signaling (AID 588532; active = well fitted curve in the direction sought with a large enough effect in the signal ratio, with a control signal flat; the % refers to the signal ratio); details: HeLa MMTV-bla, beta-lactamase ratio, agonist, 18 h; stronger effect = higher value; percent of dexamethasone control, DMSO zero
# Summary of the method: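 HeLa GRE-bla reporter cells; 18 h compound exposure at 37 C; 2 h CCF4 loading at room temperature; fluorescence at 460 and 530 nm; EC50 by Hill equation.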
# [5] = target: Glucocorticoid receptor (Homo sapiens) (UniProt P04150); assay: qHTS assay for small molecule antagonists of glucocorticoid receptor signaling (AID 588533; active = well fitted inhibition curve with a large enough effect in the signal ratio, with a control signal flat, not every such curve was filed as active; the % refers to the signal ratio;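 note: cells stimulated with 2 nM dexamethasone as agonist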)
# Summary of the method: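 Antagonist-mode qHTS: compound titrations added to GRE-bla HeLa cells, then dexamethasone 2 nM final; 18 h, 37 C. CCF4 FRET fluorescence normalized to dexamethasone and DMSO; IC50 from Hill fit.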
# [6] = target: Peroxisome proliferator-activated receptor gamma (Homo sapiens) (UniProt P37231); assay: qHTS assay for small molecule agonists of peroxisome proliferator-activated receptor gamma signaling (AID 588536; active = well fitted curve in the direction sought with a large enough effect in the signal ratio, with a control signal flat, not every such curve was filed as active; the % refers to the signal ratio)
# Summary of the method: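 Ratiometric blue/green fluorescence (405 nm excitation; 460 and 530 nm emission) from CCF4-loaded HEK293 reporter cells serves as signal. Exposure to test compounds lasts 16 h at 37 C in medium containing 1% charcoal/dextran-treated serum.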
# [7] = target: Vitamin D3 receptor (Homo sapiens) (UniProt P11473); assay: qHTS assay for small molecule agonists of vitamin D receptor signaling (AID 588543; calls by dose curve)
# Summary of the method: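 qHTS in agonist mode: compound titrations stimulate a VDR-driven β-lactamase reporter in HEK293T cells over 16 h at 37 °C. Response normalized to 50 nM 1α,25-dihydroxyvitamin D3 = 100%, DMSO = 0%; Hill fitting gives EC50 and maximal response.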
# [8] = qHTS assay for small molecule agonists of the antioxidant response element (ARE) signaling pathway (AID 651741; active = well fitted activation curve with a large enough effect in the signal ratio; the % refers to the signal ratio; note: potency is the fitted concentration of half-maximal effect)
# Summary of the method: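 CellSensor ARE-bla HepG2 cells (2,000/well) carrying ARE-driven beta-lactamase, exposed 16 h at 37 C. LiveBLAzer B/G FRET substrate added for 2 h at room temperature; fluorescence intensity read.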
# [9] = qHTS assay for environmental chemicals that activate the Aryl hydrocarbon Receptor (AhR) signaling pathway (AID 651777); details: 1A2-DRE human hepatoma cells, luciferase, 24 h; stronger effect = higher value; note: nearly all actives have a fitted effect of over 15% in size
# Summary of the method: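 Human hepatoma 1A2-DRE cells stably carrying a DRE/CYP1A2 promoter–luciferase reporter, 1,200 cells/well, exposed to compound 24 hr at 37 C. Luciferase read by One-Glo luminescence after 30 min at room temperature; increased signal marks AhR activation.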
# [10] = qHTS assay for cell viability of HEK293 cells (AID 743288); details: ATP luminescence (CellTiter-Glo), 18 h; max response: stronger effect = lower value; note: potency is the fitted concentration of half-maximal effect; nearly all actives have a fitted effect of over 50% in size
# Summary of the method: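 The Tox21 protocol used parental HEK293 cells treated for 18 h at 37 C with compounds delivered by pintool; ATP-coupled luminescence after 30 min at room temperature gave viability.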
# [11] = test system: Zika virus NS2B-NS3 protease; assay: Primary screen GU AMC qHTS for Zika virus inhibitors (AID 1347154); note: nearly all actives have a fitted effect of over 70% in size
# Summary of the method: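 Unlinked Zika NS2B hydrophilic domain–NS3 protease complex at 25 nM in 10 mM Tris-HCl pH 8.0, 0.01% Tween 20, with an AMC peptide substrate. Fluorescence change (340/450 nm) over 15 min at room temperature, normalized to controls, fitted to 4-parameter Hill.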
# [12] = qHTS to identify inhibitors of the type 1 interferon - major histocompatibility complex class I in skeletal muscle: primary screen against the NCATS Mechanism Interrogation Plate v5.0 (MIPE) Libary (AID 1347411); note: nearly all actives have a fitted effect of over 65% in size
# Summary of the method: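 Immortalized human myoblasts (C25cl48) with HiBit knocked into endogenous HLA-B*08:01 were stimulated with 4 ng/ml IFN-beta and given compounds in 11-point 1:3 titration from 46 uM. After 24 h at 37 C, lytic HiBiT luminescence was read.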
# [13] = Primary qHTS for small molecule stabilizers of the endoplasmic reticulum resident proteome: Secreted ER Calcium Modulated Protein (SERCaMP) assay (AID 1508630)
# Summary of the method: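 GLuc-SERCaMP-expressing SH-SY5Y cells, pretreated 16 h with compound, are challenged with thapsigargin to empty ER calcium stores; after 4 h, coelenterazine is added directly to the medium and luminescence is imaged.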
# [14] = Primary qHTS for inhibitors of nuclear receptor binding SET domain protein 2 (NSD2) in an isogenic RCH-ACV NSD2 p.E1099K mutant (9B) (AID 1645876); note: nearly all actives have a fitted effect of over 70% in size
# [15] = Primary qHTS for inhibitors of nuclear receptor binding SET domain protein 2 (NSD2) in an RCH-ACV wild type WT cells (2C) (AID 1645877); note: nearly all actives have a fitted effect of over 70% in size
# [16] = target: Glutathione peroxidase 1 (Homo sapiens) (UniProt P07203); assay: Primary qHTS Assay for Inhibitors of Recombinant Selenoprotein Glutathione Peroxidase 1 (GPX1) (AID 1845191); note: nearly all actives have a fitted effect of over 65% in size
# Summary of the method: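 GR-coupled assay: compounds preincubated 30 min at room temperature with GPX1, then reaction started with CHP; final 10 nM GPX1, 1 mM GSH, 0.5 mM CHP, 0.5 mM NADPH, 100 nM GR, 0.01% BSA, pH 7.5 Tris buffer. NADPH fluorescence (340/450 nm) read at 0 and 15 min.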
# [17] = target: Phospholipid hydroperoxide glutathione peroxidase GPX4 (Homo sapiens) (UniProt P36969); assay: Primary qHTS Assay for Inhibitors of Recombinant Selenoprotein Glutathione Peroxidase 4 (GPX4) (AID 1845192); details: outcome: dose series up to 50 µM unless noted; note: series mostly up to about 50 µM; nearly all actives have a fitted effect of over 65% in size
# Summary of the method: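 GR-coupled assay: recombinant GPX4 preincubated 30 min with compound at room temperature; final 200 nM GPX4, 1 mM GSH, 0.5 mM cumene hydroperoxide, 0.5 mM NADPH, 100 nM GR, 0.01% BSA, pH 7.5 Tris. NADPH fluorescence (340/450 nm) read at 0 and 15 min.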
# [18] = qHTS drug screen for cell cycle checkpoint inhibitors in PARPi-resistant BRCA-mutant ovarian cancer cell lines. (AID 1963452; calls by dose curve); details: PEO1/OlaR viability, CellTiter-Glo luminescence, 96 h, stronger effect = lower value
# Summary of the method: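 PEO1, PEO4 and PEO1/OlaR ovarian cancer cells, 600 per well, exposed 96 h at 37C to a dilution series. Viability read by CellTiter-Glo luminescence, normalized to DMSO and empty wells; activity summarized as Z-AUC.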
# [19] = target: Nuclear receptor subfamily 1 group I member 2 (Rattus norvegicus) (UniProt Q9R1A7); assay: qHTS assay for small molecule activators of the rat pregnane X receptor (rPXR) signaling pathway (AID 651751; call rule not given here); details: rPXR reporter cells, luciferase (One-Glo), 24 h
# Nuclear receptor subfamily 1 group I member 2 (Rattus norvegicus), sequence (Q9R1A7 whole entry, looked up): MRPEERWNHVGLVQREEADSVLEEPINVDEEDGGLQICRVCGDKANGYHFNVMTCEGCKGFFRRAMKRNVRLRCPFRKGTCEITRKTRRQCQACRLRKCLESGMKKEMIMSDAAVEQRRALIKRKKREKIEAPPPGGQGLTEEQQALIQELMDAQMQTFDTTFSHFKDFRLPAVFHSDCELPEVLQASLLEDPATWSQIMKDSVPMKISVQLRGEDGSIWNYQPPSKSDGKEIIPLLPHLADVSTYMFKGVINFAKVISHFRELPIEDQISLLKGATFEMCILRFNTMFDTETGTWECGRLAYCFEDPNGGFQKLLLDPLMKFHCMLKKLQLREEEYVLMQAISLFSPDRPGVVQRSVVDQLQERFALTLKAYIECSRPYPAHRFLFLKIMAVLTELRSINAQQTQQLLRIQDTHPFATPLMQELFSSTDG
# Glucocorticoid receptor (Homo sapiens), sequence (P04150 whole entry, looked up): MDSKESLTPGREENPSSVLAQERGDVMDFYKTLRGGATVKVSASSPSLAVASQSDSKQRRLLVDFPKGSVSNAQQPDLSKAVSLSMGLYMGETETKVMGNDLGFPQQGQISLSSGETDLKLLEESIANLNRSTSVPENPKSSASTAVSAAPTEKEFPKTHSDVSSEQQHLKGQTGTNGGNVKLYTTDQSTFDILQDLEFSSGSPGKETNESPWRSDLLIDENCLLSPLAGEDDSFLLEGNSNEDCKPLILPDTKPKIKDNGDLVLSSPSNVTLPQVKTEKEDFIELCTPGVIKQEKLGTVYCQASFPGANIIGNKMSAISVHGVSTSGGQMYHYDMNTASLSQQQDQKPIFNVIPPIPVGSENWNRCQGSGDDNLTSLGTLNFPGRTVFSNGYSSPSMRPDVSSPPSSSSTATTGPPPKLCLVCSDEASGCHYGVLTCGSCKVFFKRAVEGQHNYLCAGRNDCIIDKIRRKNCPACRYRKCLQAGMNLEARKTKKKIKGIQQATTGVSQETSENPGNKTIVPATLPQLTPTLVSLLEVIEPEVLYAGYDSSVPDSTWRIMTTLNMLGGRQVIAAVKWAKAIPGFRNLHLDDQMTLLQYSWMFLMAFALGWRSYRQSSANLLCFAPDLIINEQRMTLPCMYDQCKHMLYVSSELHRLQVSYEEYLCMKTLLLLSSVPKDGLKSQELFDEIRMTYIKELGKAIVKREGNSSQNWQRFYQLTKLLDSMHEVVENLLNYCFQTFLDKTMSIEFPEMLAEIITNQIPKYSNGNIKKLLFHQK
# Estrogen receptor (Homo sapiens), sequence (P03372 whole entry, looked up): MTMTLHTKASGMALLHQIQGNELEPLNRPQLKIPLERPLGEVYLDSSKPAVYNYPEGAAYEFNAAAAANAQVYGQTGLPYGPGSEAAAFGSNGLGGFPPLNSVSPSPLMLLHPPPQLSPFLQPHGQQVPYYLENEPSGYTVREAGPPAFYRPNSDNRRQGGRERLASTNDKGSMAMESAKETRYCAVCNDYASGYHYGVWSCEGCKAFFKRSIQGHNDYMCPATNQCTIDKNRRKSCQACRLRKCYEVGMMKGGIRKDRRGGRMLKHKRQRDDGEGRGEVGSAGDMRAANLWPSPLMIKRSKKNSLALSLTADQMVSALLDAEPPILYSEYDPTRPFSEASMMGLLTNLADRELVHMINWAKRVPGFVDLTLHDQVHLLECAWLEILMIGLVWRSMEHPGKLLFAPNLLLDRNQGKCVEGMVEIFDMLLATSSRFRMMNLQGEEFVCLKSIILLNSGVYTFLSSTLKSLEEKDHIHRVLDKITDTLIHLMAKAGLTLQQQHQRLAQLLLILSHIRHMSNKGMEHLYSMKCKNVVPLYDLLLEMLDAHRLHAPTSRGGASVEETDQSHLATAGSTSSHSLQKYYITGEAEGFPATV
# Peroxisome proliferator-activated receptor gamma (Homo sapiens), sequence (P37231 whole entry, looked up): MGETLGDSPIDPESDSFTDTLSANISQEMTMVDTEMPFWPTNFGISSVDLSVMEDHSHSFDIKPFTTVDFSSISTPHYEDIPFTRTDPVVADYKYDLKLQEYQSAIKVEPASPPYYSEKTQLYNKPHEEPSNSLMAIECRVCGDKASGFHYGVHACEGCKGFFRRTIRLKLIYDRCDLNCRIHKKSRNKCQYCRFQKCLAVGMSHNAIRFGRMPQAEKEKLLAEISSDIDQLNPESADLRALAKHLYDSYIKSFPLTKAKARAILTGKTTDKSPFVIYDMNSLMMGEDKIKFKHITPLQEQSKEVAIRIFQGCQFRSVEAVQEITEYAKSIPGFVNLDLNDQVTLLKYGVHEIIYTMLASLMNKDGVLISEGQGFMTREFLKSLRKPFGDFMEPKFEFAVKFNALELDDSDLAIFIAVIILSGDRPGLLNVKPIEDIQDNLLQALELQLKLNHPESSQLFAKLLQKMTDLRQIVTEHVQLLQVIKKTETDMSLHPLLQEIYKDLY
# Vitamin D3 receptor (Homo sapiens), sequence (P11473 whole entry, looked up): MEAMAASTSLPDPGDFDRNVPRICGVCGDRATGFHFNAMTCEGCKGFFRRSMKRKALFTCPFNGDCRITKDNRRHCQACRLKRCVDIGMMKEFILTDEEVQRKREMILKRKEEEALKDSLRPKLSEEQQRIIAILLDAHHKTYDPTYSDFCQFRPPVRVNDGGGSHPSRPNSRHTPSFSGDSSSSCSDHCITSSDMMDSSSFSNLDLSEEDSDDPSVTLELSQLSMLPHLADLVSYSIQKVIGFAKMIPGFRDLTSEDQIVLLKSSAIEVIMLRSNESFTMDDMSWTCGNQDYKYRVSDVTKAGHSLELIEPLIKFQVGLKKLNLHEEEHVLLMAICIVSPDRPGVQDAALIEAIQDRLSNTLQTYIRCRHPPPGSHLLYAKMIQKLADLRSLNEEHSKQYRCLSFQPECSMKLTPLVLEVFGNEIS
# Phospholipid hydroperoxide glutathione peroxidase GPX4 (Homo sapiens), sequence (P36969 whole entry, looked up): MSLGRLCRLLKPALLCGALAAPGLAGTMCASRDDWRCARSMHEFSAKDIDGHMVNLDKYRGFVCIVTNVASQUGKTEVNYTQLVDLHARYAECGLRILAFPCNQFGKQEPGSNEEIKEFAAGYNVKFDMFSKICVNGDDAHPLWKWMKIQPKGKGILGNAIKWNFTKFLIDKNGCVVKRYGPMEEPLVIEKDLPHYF
# Androgen receptor (Homo sapiens), sequence (P10275 whole entry, looked up): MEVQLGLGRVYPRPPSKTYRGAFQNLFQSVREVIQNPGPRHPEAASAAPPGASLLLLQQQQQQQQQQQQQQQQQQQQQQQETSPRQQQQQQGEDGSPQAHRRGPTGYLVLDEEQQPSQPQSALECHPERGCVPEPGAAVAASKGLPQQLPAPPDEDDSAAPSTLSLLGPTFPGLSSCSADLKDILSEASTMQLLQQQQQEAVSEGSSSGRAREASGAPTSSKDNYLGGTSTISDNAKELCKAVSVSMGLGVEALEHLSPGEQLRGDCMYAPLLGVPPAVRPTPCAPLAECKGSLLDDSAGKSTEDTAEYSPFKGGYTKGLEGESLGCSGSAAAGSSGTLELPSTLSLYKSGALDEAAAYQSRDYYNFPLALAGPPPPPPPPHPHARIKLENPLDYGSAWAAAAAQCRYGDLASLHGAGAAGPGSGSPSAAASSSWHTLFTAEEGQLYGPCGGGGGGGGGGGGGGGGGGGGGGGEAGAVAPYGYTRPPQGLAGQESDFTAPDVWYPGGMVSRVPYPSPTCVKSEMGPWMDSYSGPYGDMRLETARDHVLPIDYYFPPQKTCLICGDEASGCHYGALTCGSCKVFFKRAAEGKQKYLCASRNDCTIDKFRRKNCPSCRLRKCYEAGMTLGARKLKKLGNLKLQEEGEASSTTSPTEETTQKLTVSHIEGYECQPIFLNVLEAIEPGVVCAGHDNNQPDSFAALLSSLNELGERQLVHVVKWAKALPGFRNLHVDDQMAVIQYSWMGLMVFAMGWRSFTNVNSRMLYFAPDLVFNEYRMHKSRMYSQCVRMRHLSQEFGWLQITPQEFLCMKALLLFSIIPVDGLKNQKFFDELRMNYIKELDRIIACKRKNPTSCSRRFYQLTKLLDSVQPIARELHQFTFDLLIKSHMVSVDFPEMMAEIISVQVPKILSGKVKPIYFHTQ
# Glutathione peroxidase 1 (Homo sapiens), sequence (P07203 whole entry, looked up): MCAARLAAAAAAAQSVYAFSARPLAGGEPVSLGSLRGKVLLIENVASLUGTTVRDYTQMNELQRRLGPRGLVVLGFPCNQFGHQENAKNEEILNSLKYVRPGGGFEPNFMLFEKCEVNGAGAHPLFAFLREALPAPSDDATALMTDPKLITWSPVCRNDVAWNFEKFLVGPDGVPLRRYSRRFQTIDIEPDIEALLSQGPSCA
smiles,measurement,setting,value
Clc1ccc(-c2nc3sccn3c2/C=N/OCc2ccc(Cl)c(Cl)c2)cc1,Potency,[1],20 µM [inhibitor] (active)
same,outcome,[2],inactive
same,activation,[3],-9.11% (inactive)
same,activation,[4],2.87% (inactive)
same,outcome,[5],inactive
same,outcome,[6],inactive
same,outcome,[7],inactive
same,Potency,[8],24.3 µM (active)
same,activation,[9],3.66% (inactive)
same,Potency,[10],50.1 µM (active)
same,Potency,[11],inactive
same,Potency,[12],inactive
same,Potency,[13],inactive
same,Potency,[14],inactive
same,Potency,[15],inactive
same,Potency,[16],inactive
same,Potency,[17],inactive
same,Z-AUC,[18],1.14 (inactive)
same,Z-AUC,[18]; measured here: PEO1 parental Z-AUC,1.09
same,Z-AUC,[18]; measured here: PEO4 Z-AUC,1.23
same,max response,[19],6.54% (inactive)
